Assay outcomes: PubChem, Broad Institute
Shown is part of a subset that was picked to be rich in hits.
N-glyco inh: N-linked glycosylation inhibition. hit rate 0.23% among 360,000. D54 ERlucT glycosylation luciferase reporter, 24 h; percent of 100 nM tunicamycin response. reporter increase, % at 12.5 µM. AID 588692;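 active = mean luciferase reporter signal, scaled so untreated is 0 and the glycosylation-blocking control 100, at or above a set limit in every replicate; inconclusive = mean reaches the limit but not every replicate does; inactive = mean below the limit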;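 also: luciferase carries N-glycosylation sites so blocking glycosylation raises the light; 0% = median of neutral control wells and 100% = median of 100 nM tunicamycin wells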
Rtt109 Vps75: blocks Candida albicans Rtt109/Vps75 acetyltransferase activity; Q5AAJ8; purified Rtt109/Vps75, ThioGlo CoA-SH fluorescence, 4 h; inhibition, % at 34.9 µM; hit rate 0.16% among 330,000; AID 540336;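 active = inhibition of at least 50% in every replicate; inconclusive = best replicate reaches 50% inhibition but some replicates fall short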
Target sequence (Q5AAJ8 whole entry, looked up): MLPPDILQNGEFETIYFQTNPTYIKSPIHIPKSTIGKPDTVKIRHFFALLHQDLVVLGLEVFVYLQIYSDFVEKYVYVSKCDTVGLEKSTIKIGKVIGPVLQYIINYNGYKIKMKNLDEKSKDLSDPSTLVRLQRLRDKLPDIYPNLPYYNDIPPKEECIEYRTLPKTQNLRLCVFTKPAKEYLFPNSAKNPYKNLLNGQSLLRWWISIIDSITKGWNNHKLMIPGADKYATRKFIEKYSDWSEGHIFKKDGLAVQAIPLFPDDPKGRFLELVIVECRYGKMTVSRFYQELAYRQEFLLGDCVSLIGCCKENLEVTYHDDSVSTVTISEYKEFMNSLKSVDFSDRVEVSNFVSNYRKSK
PglD DTNB: blocks C. jejuni PglD acetyltransferase activity. purified PglD enzyme, DTNB colorimetric CoA detection. hit rate 0.098% among 360,000. inhibition, % at 12.5 µM. AID 602405; in the data active = inhibition above about 16%, passing the limit was not always enough; inconclusive = no clear call, values can overlap the other calls
DENV2 CPE: inhibitors of DENV2 cytopathic effect; DENV2-infected cells, cytopathic effect rescue, plate reader; CPE inhibition, % at 9.99 µM; hit rate 1.7% among 350,000; in the data active = CPE inhibition above about 20%, passing the limit was not always enough; inconclusive = no clear call, values can overlap the other calls; tested in BHK-21 cells;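 also: 0% = median of neutral control wells and 100% = median of positive control wells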
* marks the source's active call; other numbers are inactive results; ? = inconclusive; / = no result given; ! = not active in a repeat.

SMILES	N-glyco inh	Rtt109 Vps75	PglD DTNB	DENV2 CPE
Cc1cccc(OCC(O)Cn2ccnc2C)c1 (centres undefined)	-1	12	2	-2
Cn1cnc(S(=O)(=O)N2C[C@H](O)COC[C@H]3O[C@@H](CC(=O)NCc4ccc(F)cc4)CC[C@@H]32)c1	/	/	-2	-13
CCCCc1cn(C[C@H](Cc2ccccc2)NC(=O)N[C@H](CO)CCc2oc(C(C)=O)c(C(=O)OC)c2C(=O)OC)nn1	/	/	-3	22*
CCC(=O)N1C[C@H](O)COC[C@H]2O[C@@H](CC(=O)NCc3ccc(Oc4ccccc4)cc3)CC[C@@H]21	/	/	0	92*
Cc1noc(C)c1S(=O)(=O)N(C)C[C@@H]1OCCCC[C@@H](C)Oc2ccc(NC(=O)NC(C)C)cc2C(=O)N([C@H](C)CO)C[C@H]1C	/	/	3	-8
C[C@H]1CN([C@@H](C)CO)C(=O)c2cccc(NS(=O)(=O)c3ccccc3)c2O[C@@H]1CN(C)Cc1ccc(Cl)c(Cl)c1	/	/	0	85*
COC(=O)CCCC1=CC2=CC(=O)C(C)(OC(=O)c3cccs3)C(=O)C2=CN1CCc1c[nH]c2ccccc12 (centres undefined)	3	3	1	1
Cc1oc2c(C)c3oc(=O)c(CCC(=O)NCCCN4CCOCC4)c(C)c3cc2c1C	-2	-6	1	?
COC(=O)C1=CO[C@@H](O[C@@H]2O[C@H](CO)[C@@H](O)[C@H](O)[C@H]2O)C2C1CC(O)O[C@H]2C (some centres undefined)	0	-3	-2	23*
COc1ccc(-c2ccc3n(c2=O)C[C@H]2[C@H](CO)[C@@H](C(=O)N(C)C)N(CC4CC4)[C@@H]32)cc1	/	/	-3	0
CC(C)c1cn(CC[C@H]2CC[C@@H](NC(=O)C3CCOCC3)[C@H](CO)O2)nn1	/	/	/	2
COc1ccc2c3c([nH]c2c1)[C@H](CO)NCC31CCN(C(=O)Cc2ccccc2)CC1	/	/	/	-2
CN1C(=O)c2cc(NC(=O)C3CCCCC3)ccc2OC[C@@H]2O[C@@H](CC(=O)NC3CCCC3)CC[C@H]21	/	/	3	-5
Cc1noc(C)c1S(=O)(=O)Nc1ccc2c(c1)C(=O)N([C@H](C)CO)C[C@@H](C)[C@H](CN(C)CC1CCCCC1)O2	/	/	-4	-2
C[C@@H]1CCCCO[C@H](CN(C)S(=O)(=O)c2cccs2)[C@H](C)CN([C@@H](C)CO)C(=O)c2cc(NS(C)(=O)=O)ccc2O1	/	/	-1	-1
COc1ccc(-c2cn(CC[C@@H]3CC[C@H](NC(=O)Nc4ccc(F)cc4)[C@H](CO)O3)nn2)cc1	/	/	/	95*
Cc1nc(CCNC(=O)CC2C(=O)NCCN2CC(C)C)nc2c1CCC2 (centres undefined)	3	-1	-2	44*
C[C@H](CO)N1C[C@H](C)[C@@H](CN(C)S(=O)(=O)c2cn(C)cn2)Oc2ccc(NC(=O)Nc3cccc4ccccc34)cc2CC1=O	/	/	0	86*
O=C(Nc1ccc(F)cc1)N1CC(=O)N2[C@H](CO)[C@H](c3ccc(-c4ccccc4)cc3)[C@H]2C1	/	/	/	15
CC(=O)N1[C@H](CO)[C@H](c2ccc(-c3cccc(F)c3)cc2)[C@H]1CNC(=O)C1CC1	/	/	3	33
O=[N+]([O-])c1ccccc1N/N=C1\CC2CC=CC12 (centres undefined)	-1	7	/	30*
COc1ccc2c3c(n(C)c2c1)[C@H](CO)N(C(=O)C1CC1)CC31CCN(C(=O)c2ccncc2)CC1	/	/	/	32*
COc1cccc(/C=C2/Sc3ccc(C(=O)NCCCN4CCCC4)cc3NC2=O)c1	-7	60*	2	?
COc1ccc2c3c(n(C)c2c1)[C@H](CO)N(C(=O)NC1CCCC1)CC31CN(C(C)=O)C1	/	/	/	-3
CC(C)NC(=O)[C@@]1(c2ccc([N+](=O)[O-])cc2)CC(=O)N(CC23CC4CC(CC(C4)C2)C3)[C@@H]1c1ccc(CO)cc1	/	/	3	3
SMILES	N-glyco inh	Rtt109 Vps75	PglD DTNB	DENV2 CPE
Cc1noc(C)c1NC(=O)Nc1ccc2c(c1)CC(=O)N([C@H](C)CO)C[C@H](C)[C@@H](CN(C)C(=O)Nc1ccccc1)O2	/	/	-1	7
O=C(C[C@H]1C[C@H]2c3cc(NC(=O)C4CCC4)ccc3O[C@H]2[C@H](CO)O1)NCc1cccc(F)c1	/	/	2	?
C[C@@H]1CN([C@H](C)CO)S(=O)(=O)c2ccc(-c3cccc(C#N)c3)cc2O[C@@H]1CN(C)C(=O)c1ccc(F)cc1	/	/	0	15
Cc1ccc(OCCCCN2CCCCC2)c(C)c1	0	46	-2	8
CCC(=O)Nc1cc(C(=O)OCc2ccc(C(=O)Oc3ccccc3)cc2)ccc1C	0	-4	/	82*
O=C(NCc1ccccc1)C1=C[C@@H](c2ccc3c(c2)OCO3)C[C@@H](OCc2ccc(CO)cc2)O1	0	0	-1	22*!
O=C(O)c1cccc(-c2csc(C(O)c3cccc(Cl)c3)n2)c1 (centres undefined)	3	/	-7	46*
C[C@H](CO)N1C[C@H](C)[C@@H](CN(C)C(=O)NC2CCCCC2)Oc2ccc(NC(=O)Nc3ccccc3)cc2CC1=O	/	/	1	46*
CCCCn1c(N)c(N(CCC(C)C)C(=O)C2CC(=O)N(c3ccccc3OCC)C2)c(=O)[nH]c1=O (centres undefined)	0	3	-2	66*
Cc1c(Cl)c(C(=O)N2CCCC2)nn1C	1	-18	/	121*
C[C@@H]1CCCCO[C@@H](CN(C)C(=O)Nc2ccc3c(c2)OCO3)[C@@H](C)CN([C@H](C)CO)C(=O)c2cc(NC(=O)c3ccccc3)ccc2O1	/	/	-1	20*
Cc1cc(C)cc(C(O)c2ncc(-c3ccc4ccccc4c3)[nH]2)c1 (centres undefined)	8	/	-3	-4
CC(=O)N(C)C[C@@H]1Oc2ncc(C#CC3(O)CCCC3)cc2C(=O)N([C@H](C)CO)C[C@@H]1C	/	/	-2	31*
COc1ccc2c3c(n(C)c2c1)[C@@H](CO)N(C(=O)Nc1ccccc1F)CC31CN(C(C)=O)C1	/	/	/	-4
O=C(C[C@H]1C[C@@H]2c3cc(NC(=O)NC4CCCC4)ccc3O[C@@H]2[C@H](CO)O1)NCc1cccc(F)c1	/	/	1	-1
C#CCN1C=C(C(=O)OCC)C(C)N(Cc2ccccc2I)S1(=O)=O (centres undefined)	10	6	5	74*
C[C@@H]1CN([C@H](C)CO)C(=O)c2cc(NC(=O)Nc3ccc(C(F)(F)F)cc3)ccc2O[C@H]1CN(C)Cc1ccncc1	/	/	3	33*
COc1ccc(S(=O)(=O)N(C)C[C@H]2OCCCC[C@@H](C)Oc3ccc(NC(=O)c4ccncc4)cc3C(=O)N([C@@H](C)CO)C[C@H]2C)cc1	/	/	1	?
CC=Cc1ccc2n(c1=O)C[C@@H]1[C@@H](CO)[C@H](C(=O)NCC3CC3)[C@H]2N1CCC(F)(F)F (mixture of isomers)	/	/	4	16
C[C@@H]1CN([C@@H](C)CO)S(=O)(=O)c2ccc(C#Cc3ccncc3)cc2O[C@@H]1CN(C)C(=O)C1CC1	/	/	4	?
O=C(NCc1ccccc1)C(c1ccncc1)n1c(=O)c(-c2ccccc2)nc2ccccc21 (centres undefined)	/	/	/	40*
C[C@@H]1CCCCO[C@@H](CN(C)C(=O)Nc2ccc(F)cc2)[C@H](C)CN([C@H](C)CO)C(=O)c2cc(NC(=O)C3CCCCC3)ccc2O1	/	/	0	32*
